In the supplement of paper PMC6555819:

Legend:
Test in all cases: PBM binding z-score (relative to random genomic background probes); higher = stronger binding; sequences stand for … in GC…GCGATTGACAGCGTAGAATGAAGG
[1] = test system: RARb homodimer (NR concentration 270 nM)
Method in brief: (§1)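 The probes on custom Agilent 4×180K protein-binding microarrays were double-stranded, with 34-nt variable regions bearing direct-repeat seeds, single-nucleotide variants, half-site ablations and random human genomic background sequences. Incubation lasted 1 h with ligand-free nuclear receptor dimers in PBS pH 7.4, 2% milk, 0.02% Triton X-100, 1 mM DTT, 0.2 mg/mL BSA and 0.4 mg/ml salmon testes DNA. Antibodies against each partner (one per run) detected bound dimers, and fluorescence scans were regression-normalized. Binding z-scores take the random background probes as reference.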

[2] = test system: RARg:RXRa (NR concentration 270 nM, RXRa partner concentration 90 nM)
Method in brief: as §1

[3] = test system: RARg homodimer (NR concentration 270 nM)
Method in brief: as §1

[4] = test system: RXRa DBDmut IVT, anti-RXR (DBD mutation: RXRa K156A/R161A, NR concentration 90 nM)
Method in brief: as §1

[5] = test system: RXRa homodimer (NR concentration 180 nM)
Method in brief: as §1

[6] = test system: THRa:RXRa (NR concentration 90 nM, RXRa partner concentration 90 nM)
Method in brief: as §1

[7] = test system: THRa homodimer (NR concentration 90 nM)
Method in brief: as §1

[8] = test system: VDR homodimer (NR concentration 270 nM)
Method in brief: as §1

Row | Sequence | PBM binding z-score [1] | PBM binding z-score [2] | PBM binding z-score [3] | PBM binding z-score [4] | PBM binding z-score [5] | PBM binding z-score [6] | PBM binding z-score [7] | PBM binding z-score [8]
1 | TCTAGTTGGTCAAAGGTCACTCACTCGAAATGCG | 4.78 | 6.5 | 6 | 2.11 | 7.54 | 3.86 | 2.1 | 3.03
2 | CAGCCTAGGTCTGGGCCAGTATAGGAGGAACGTT | -0.496 | -0.501 | -0.44 | -1 | -0.703 | -0.77 | -1.16 | -0.974
3 | TCATATTGGTAAACAGGTGAAAGTCCGTAAGTTA | 0.882 | 0.412 | 0.0109 | 1.5 | 0.951 | 0.634 | 0.5 | 0.487
4 | CGTAAAAGTTCAACTAAGGTAACGTAAAGCACGC | 3.88 | 5.28 | 6.11 | 4.41 | 4.42 | 5.35 | 1.75 | 3.84
5 | CCAACTAGGTCAAGGACAGTGAATCTCCGCACGC | 3.18 | 3.66 | 4.42 | 1.8 | 2.41 | 3.16 | 2.22 | 0.694
6 | CCTAGCAGGCCAATCTGGGTCACTCAAGGCTTGA | 2.33 | 1.22 | 1.57 | 0.0731 | 0.984 | 3.9 | 0.369 | 0.000728
7 | TTACCAAGGTGAAAAGTCGTTGATGCACGCCTTG | 0.298 | 0.676 | 0.264 | -0.185 | 1.15 | 1.37 | 0.0466 | -0.327
